This is a sample that favours compounds with a hit; in the whole collection about 3.8% have one here.
HT1080 IDH1KD tx = kills HT-1080 cells with IDH1 knockdown | HT-1080 IDH1 knockdown viability, ATP luminescence, 48 h | Potency, µM (doses to about 46.1 µM), for the others: at the highest dose activity, negative = toxicity, hits mostly cytotoxic | 2% of 360,000 active;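 note: 0% = DMSO wells and -100% = cell-free medium wells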
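Assay cells: HT-1080 with IDH1 knockdown, 750 per well, RPMI/5% FBS. Exposure: 48 h at 37 °C following 2 h pre-incubation. Read: CellTiter-Glo luminescence; fitted concentration-response, curve class assigned.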
ATXN2 expr inh = reduces ATXN2 reporter expression in HEK-293 cells; HEK-293 ATXN2-luciferase reporter, luminescence, 24 h; Potency, µM (top dose mostly 57 µM), without a hit: at the top dose activity change, negative = inhibition, usual class: inhibitors; 0.72% of 360,000 active; AID 1745845; note: % is set by controls: 0 for no effect and ±100 for the full control effect; nearly all actives have a fitted effect of over 55% in size
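ATXN2-luciferase reporter cells (luciferase flanked by upstream and downstream ATXN2 gene portions) were treated 24 h at 37 °C with compounds at up to 57 uM. SteadyGlo luminescence gave expression; GF-AFC fluorescence gave viability.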
HT1080-NT tox = kills 2HG-producing HT-1080-NT fibrosarcoma cells. Potency, µM (doses to about 46.1 µM), inactives show at the highest dose activity, negative = less viability, hits mostly cytotoxic. AID 686970. 1.6% of 360,000 active. HT-1080-NT fibrosarcoma viability, CellTiter-Glo ATP luminescence, 48 h;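 note: NT is the 2HG producing partner of a matched IDH1 knockdown line; 0% = DMSO-treated cells and -100% = media-only wells without cells; nearly all actives have a fitted effect of over 55% in size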
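750 cells/well, RPMI + 5% FBS; 2 h settle, compound pin-transfer, 48 h at 37 degrees C. CellTiter-Glo 10 min RT, luminescence. Normalized to DMSO and media-only wells.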
HepG2 viability = HepG2 cytotoxicity, counter-screen for TGF-b inhibitors. HepG2 CAGA-GFP viability, ATP luminescence, 18 h. Potency, µM (highest dose often 46.1 µM), for the others: top-dose activity change, negative = cytotoxicity, hits mostly cytotoxic. 0.76% of 410,000 active. AID 588856
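CellTiter-Glo luminescence gave cytotoxicity after 18 hours at 37 degrees C. The cells were HepG2 CAGA-GFP in 1% FBS DMEM, stimulated with 500 pg/mL TGF-beta after compound addition. %Activity was normalised to no-cell wells (complete cell-killing) and DMSO (no toxicity), and curves were fitted and classified.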
S2 tox = viability counter-screen for ATXN expression inhibitors. AID 651635. 0.49% of 400,000 active. Potency, µM (top dose mostly 56.7 µM), hits mostly cytotoxic. S2 cells (HEK-293 line with an ATXN2-luciferase reporter) viability, CellTiter-Fluor protease fluorescence, 24 h; note: nearly all actives have a fitted effect of over 40% in size
TGFb inhibitor = inhibitors of TGF-b signaling; HepG2 CAGA-GFP TGF-b/SMAD3 reporter, GFP fluorescence, 18 h; TGF-beta stimulated, 500 pg/mL final; Potency, µM (series often up to 46.1 µM), without a hit: at the top dose activity, negative = inhibition, actives largely listed as inhibitors; 1.2% of 410,000 active; AID 588855; note: % is set by controls: 0 for no effect and ±100 for the full control effect; nearly all actives have a fitted effect of over 65% in size
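GFP signal (ex488/em500-530) from TGF-beta-stimulated HEPG2 CAGA-GFP cells, 500 pg/mL final, 18 h at 37 degrees C in DMEM plus 1% FBS, normalized to unstimulated and DMSO-stimulated controls.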
Active calls of the source: *; i = inactive; ? = inconclusive; nt = no result given. Calls come from the whole dose curve; as a rule, active = well fitted curve in the direction sought with a large enough effect; inconclusive = small, poorly fitted or top-dose-only effect, or another doubt; inactive = no such curve, though single readings can be large; an effect the other way counts as inactive or inconclusive. Potency is the fitted concentration of half-maximal effect.

SMILES | HT1080 IDH1KD tx | ATXN2 expr inh | HT1080-NT tox | HepG2 viability | S2 tox | TGFb inhibitor
CCN(CC)CCN(C(=O)CCS(=O)(=O)c1ccccc1)c1nc2cc(C)cc(C)c2s1 | ? | -30% | ? | 18µM* | i | 16µM*
CC(=O)Nc1nc(C)c(-c2csc(Nc3ccc(O)cc3)n2)s1 | 18µM* | -17% | ? | -10% | ? | 0%
CCCCCCC[C@@H](C/C=C/CCC(=O)N(C)C/C(=C/Cl)C/C(=C\C(=O)N1C[C@H](O)CC1=O)OC)OC | ? | ? | 23µM* | -104% | ? | 16µM*
CC(C)Cc1ccc(-c2cc3nc(NCCc4ccc(S(N)(=O)=O)cc4)ccn3n2)cc1 | 23µM* | -19% | ? | -32% | i | 11%
CC12CCC(O)CC1=CCC1C2CCC2(C)C3=NN=CC3CC12 (stereo not given) | 33µM* | -19% | ? | 7% | i | 0%
COc1cccc(C(=O)CC2(O)C(=O)Nc3ccc(Cl)cc32)c1 (stereo not given) | nt | 1% | nt | -15% | i | ?
Cn1nc(-c2ccncc2)nc2c(=O)n(C)c(=O)nc1-2 | nt | nt | nt | -96% | nt | 1.3µM*
CC(=O)C1=C(c2ccc(Br)cc2)C(=O)c2ccccc2C1=O | 13µM* | 3.5µM* | 13µM* | -99% | 7.1µM* | ?
CC1=NNC(=O)/C1=C\c1cn(-c2ccccc2)nc1-c1ccccc1 | 13µM* | ? | 16µM* | 10µM* | 27µM* | 8.9µM*
Cc1ccccc1NC(=O)CSc1nc2c(oc3ccccc32)c(=O)n1Cc1ccco1 | nt | 3% | nt | -11% | i | 2%
COc1ccc(CCNC(=O)c2cnc3ccc(C)cn3c2=O)cc1 | nt | -2% | nt | -4% | i | -2%
Cc1ccc(SCc2[nH]nc3c2C2(C(=O)N(C)c4ccccc42)C(C#N)=C(N)O3)cc1 (stereo not given) | ? | 1% | 15µM* | 14% | i | -22%
CCN(CC)c1c([N+](=O)[O-])c(=O)n(C)c2ccccc12 | -7% | -12% | 1% | -12% | i | -8%
CCc1ccccc1NNC(=O)c1cc(C)on1 | -23% | nt | -14% | -31% | i | -27%
O=C1/C(=N\S(=O)(=O)c2cccs2)C([n+]2cccc(Cc3ccccc3)c2)=C([O-])c2ccccc21 | 5.8µM* | ? | 5.2µM* | 2.8µM* | ? | ?
CN(C)c1c([N+](=O)[O-])cc(N2C(=O)C=CC2=O)cc1[N+](=O)[O-] | 0% | 35µM* | 3% | 3% | nt | 2%
CCCN(CCC)CCCNC(=O)c1cc2c(-c3ccc(Cl)cc3)nn(C)c2s1 | nt | ? | nt | -46% | 25µM* | ?
C=CCSC(=C(C#N)C#N)c1cc2c([nH]1)CCCC2 | 16µM* | -30% | 16µM* | -97% | i | ?
Cc1ccc(S(=O)(=O)NC(=NCC(=O)O)c2ccccc2)cc1 | -3% | 1% | -1% | 3.2µM* | i | 4%
CCCCCc1cc(=O)oc2c(C(CCN3CCCC(C)C3)c3ccc(N(C)C)cc3)c(OC)cc(OC)c12 (stereo not given) | -25% | ? | ? | -76% | nt | ?
CC(C)[N+]1(C)[C@@H]2CC[C@H]1CC(OC(=O)[C@@H](CO)c1ccccc1)C2 (stereo not given in full) | nt | nt | nt | nt | i | nt
O=C(O)c1cc2c([nH]c1=O)CCCC2 | -5% | -9% | -4% | 2% | i | 2%
O=c1cc(N2CCOCC2)oc2c(-c3cccc4c3sc3ccccc34)cccc12 | nt | -18% | nt | nt | nt | nt
O=C(Nc1ccc2nc3n(c(=O)c2c1)CCCCC3)c1cc([N+](=O)[O-])ccc1F | ? | ? | ? | 13µM* | nt | ?
Cc1nc2ccc(NC(=S)N3CCN(c4ccccn4)CC3)cc2nc1C | -3% | 8% | 0% | 6% | i | ?
SMILES | HT1080 IDH1KD tx | ATXN2 expr inh | HT1080-NT tox | HepG2 viability | S2 tox | TGFb inhibitor
CCOc1ccc(C(NC(C)=O)c2cc(Cl)c3cccnc3c2O)cc1 (stereo not given) | nt | nt | nt | -59% | nt | 3.2µM*
Cn1cc(CN2CCC(n3nccc3NC(=O)c3ccccc3Cl)CC2)c2ccccc21 | ? | ? | ? | -21% | ? | ?
CCc1nnc(NC(=O)c2nc(S(C)(=O)=O)ncc2Cl)s1 | nt | ? | nt | 17% | ? | 2%
CCn1nc(-c2ccc(C)cc2)nc2c(=O)n(C)c(=O)nc1-2 | nt | nt | nt | 0.71µM* | nt | 0.5µM*
Cc1cc(Nc2cccc(C(F)(F)F)c2)nc2ccc(NC(=O)c3cccc(Cl)c3)cc12 | nt | ? | nt | 13µM* | i | ?
CN(C(=O)CSc1nc(C2CCCC2)nc2c1c(=O)n(C)c(=O)n2C)c1ccccc1 | nt | 9% | nt | -3% | i | -13%
CC1(C)CC(=O)C2=C(C1)OC(N)=C(C#N)C2c1cn(-c2ccccc2)nc1-c1ccccc1 (stereo not given) | ? | 26% | 15µM* | -35% | i | ?
O=C(NCc1ccc(F)cc1)c1ccccc1OCc1ccccc1 | ? | 7% | 0% | 6% | i | -11%
CSc1nn(Cc2ccc(Br)cc2)c(N(C(C)=O)C(C)=O)c1S(=O)(=O)c1ccccc1 | nt | ? | nt | 11µM* | nt | ?
COc1ccccc1C1CN(CCNC(=O)[C@@H]2CSC(=O)N2)Cc2ccccc2O1 (stereo not given in full) | nt | nt | nt | nt | i | nt
NC(=O)c1nsc(C(=O)N(c2ccccc2F)C(C(=O)NCc2ccc(F)cc2)c2ccc(O)cc2)c1N (stereo not given) | ? | ? | 16µM* | -13% | i | ?
COc1ccc(CN2CCCC(c3nc(-c4ccncc4)ncc3-c3ccccc3)C2)cc1OC (stereo not given) | nt | nt | nt | nt | i | nt
Cn1cc(CNC(=O)C2CCCCC2)cn1 | -4% | 7% | 1% | -1% | i | 12%
O=C(/C=C/c1ccc(Cl)c([N+](=O)[O-])c1)Nc1ccc(N2CCCC2)c(Cl)c1 | 13µM* | -30% | ? | -23% | ? | 0%
Cc1cccc(N2CCN(c3cc(C)nc4c(-c5ccc(Cl)cc5)c(C)nn34)CC2C)c1 (stereo not given) | nt | nt | nt | -19% | nt | -8%
COC(=O)N/N=C/c1cccs1 | 4% | -10% | 0% | -11% | i | -5%
CC(CNC(=O)CN1C(=O)COc2ccc(S(=O)(=O)N3CCCCCC3)cc21)c1ccccc1 (stereo not given) | nt | nt | nt | -20% | nt | ?
CC(O)(c1ccc(F)c(F)c1)c1nc(-c2ccc3ccccc3c2)cs1 (stereo not given) | ? | -35% | ? | -94% | i | ?
